# D1 antagonist = blocks dopamine activation of the human D1 receptor; HEK293 TREx D1 cells, calcium flux, dopamine EC80; active compounds read low; activity change, negative = inhibition, % at 10 µM; 360,000 tested, 3.2% active; AID 504652; in the data active = activity change below about -30%; note: % is set by controls: 0 for no effect and ±100 for the full control effect
#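 HEK293 T-REx cells expressing inducible, force-coupled D1 receptor; no-wash Ca dye, 30–90 min RT. Cmpd → 180 s read at 1 Hz → EC80 DA → 180 s read.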
# TRHR enhancer = allosterically enhances the human TRH receptor | P34981 | TRHR cells, fluo-8 calcium fluorescence, EC20 TRH enhancement | enhancement, % at 2 µM | 360,000 tested, 0.66% active; in the data active = enhancement above about 30%; note: 0% is about no effect
# Target sequence (P34981 whole entry, looked up): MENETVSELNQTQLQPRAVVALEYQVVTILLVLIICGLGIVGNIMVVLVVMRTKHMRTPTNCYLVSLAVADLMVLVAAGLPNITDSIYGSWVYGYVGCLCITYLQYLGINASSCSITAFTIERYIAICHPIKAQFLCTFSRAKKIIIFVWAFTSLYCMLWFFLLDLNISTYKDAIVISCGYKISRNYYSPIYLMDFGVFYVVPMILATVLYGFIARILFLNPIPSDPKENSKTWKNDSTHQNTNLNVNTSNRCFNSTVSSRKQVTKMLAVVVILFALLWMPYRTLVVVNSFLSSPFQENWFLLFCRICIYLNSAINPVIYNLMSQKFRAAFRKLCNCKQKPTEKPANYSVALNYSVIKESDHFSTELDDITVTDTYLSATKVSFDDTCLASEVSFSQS
#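 TRHR-expressing cells loaded with fluo-8 calcium dye were read kinetically (ex 480/em 530) during compound addition, then stimulated with an EC20 of TRH (10 nM final). Enhancement of the Gq-mediated intracellular calcium response was scored.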
# D1 ag = human D1 receptor agonism | P21728 | HEK293 T-REx D1 cells, calcium flux, agonist mode | activation, % at 2 µM | 360,000 tested, 1% active; note: 0% is about no effect
#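 Tetracycline-induced HEK293 TREx D1 cells, force-coupled to calcium signalling, were dye-loaded with a no-wash calcium kit. Compound was pin-added after a 10 s baseline. Fluorescence was read kinetically at 1 cycle/s for 180 s, with calcium rises flagged as agonism.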
# D1 PAM = potentiators of human D1 dopamine receptor; P21728; 360,000 tested, 0.036% active; AID 504651; potentiation, % at 10 µM; HEK293 TREx D1 cells, calcium flux, dopamine EC20 potentiation; in the data active = potentiation above about 30%; note: 0% is about no effect
# TRHR ag = activates the human TRH receptor; P34981; TRHR cells, calcium flux fluo-8, FDSS agonist mode; activation, % at 2 µM; 360,000 tested, 0.18% active; AID 493084; note: 0% is about no effect
#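 Read-out: compound-evoked intracellular calcium rise in TRHR cells, fluo-8 dye, kinetic FDSS fluorescence at 1 s/cycle following a 10-cycle baseline. Cells cultured overnight before dye loading (30 min–1.5 h, RT).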
# Glioma ERSR ind = inducers of ER stress response in human glioma cells; 420,000 tested, 0.02% active; Potency, µM, for inactives: at the top dose activation, actives largely listed as activators; U87-MG GRP78 promoter luciferase reporter, 16 h; AID 602332; active = well fitted activation curve with a large enough effect; inconclusive = small, poorly fitted or top-dose-only effect; inactive = no such curve, though single readings can be large or run the other way; note: potency is the fitted concentration of half-maximal effect; series mostly up to about 76 µM; % of control where 0% means no effect; nearly all actives have a fitted effect of over 35% in size
#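 ERSR induction read as luciferase luminescence (Bright-Glo, 10 min at room temperature) in stably transfected human U87-MG glioma cells exposed to compounds for 16 h, using GRP78 as sensor.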
# * hit, by the source's call; u = inconclusive; x = not tested or not shown. Most compounds without a hit are left out; they make up all but 4% or so of the library. Cut-off read from the data, not from the text of the source, unless noted: active = activation above about 30%; inactive = the rest.
SMILES,D1 antagonist,TRHR enhancer,D1 ag,D1 PAM,TRHR ag,Glioma ERSR ind
Cc1ccc(NC(=O)C(=O)NCCN2CCN(C(=O)C(c3ccccc3)c3ccccc3)CC2)cc1,-3,3,3,-6,0,-6%
COc1ccc(-c2nn3c(-c4ccccc4)nnc3s2)cc1,-31*,-9,1,-2,-1,-4%
CCCCNC(=O)/C(=C\c1ccc([N+](=O)[O-])o1)NC(=O)c1ccccc1,-39*,1,3,-3,1,-1%
Cc1ccccc1NC1=C(Cl)C(=O)OC1OC(=O)c1ccccc1C (configuration not stated),-22,-8,1,-1,0,-7%
Cc1c(Br)c([N+](=O)[O-])nn1CC(=O)Nc1ccc(CC#N)cc1,-13,2,3,-12,0,x
Nc1c(C(=O)Nc2cccc(F)c2)sc2nc(-c3cccs3)ccc12,-7,-13,33*,-3,5,4%
COc1ccc(C(=O)c2sc3nc4c(c(C(F)(F)F)c3c2N)CN(C(C)=O)CC4)cc1OC,-4,8,13,-2,9,-6%
Cc1ccccc1OCCCC(=O)Nc1ccccc1C(F)(F)F,4,3,3,2,1,0%
Cc1cc(-c2ccc(S(=O)(=O)Nc3cccc(C)c3C)s2)on1,9,-7,11,-6,0,-3%
Cc1ccc([N+](=O)[O-])cc1/C=N/Nc1nnnn1-c1ccccc1,-59*,7,0,-6,0,-4%
O=c1c2ccccc2c(/C=N/c2n[nH]c(CCCO)n2)c(O)n1-c1ccccc1Cl,11,-1,2,-2,0,-1%
COc1ccc(C(=O)CC(=O)C(=O)Nc2c(C)cccc2C)cc1,-9,-3,1,-11,-1,1%
CN(C)c1ccc(/C=c2\sc3n(c2=O)CCCN=3)cc1,3,2,46*,-4,13,-14%
CCCCCCCCN=C(N)c1ccc(C(=O)OCC2CCCCC2)cc1,x,x,x,x,x,-12%
COc1cc(SC)ccc1C(=O)OCC(=O)NC1CCCC1,-11,-2,2,-8,1,0%
Clc1ccc(CSc2snnc2-c2ccccc2)c(Cl)c1,-10,0,51*,-5,-1,6%
N#Cc1ccc(OCC(=O)NCC2(N3CCCCC3)CCCCC2)cc1,35,-2,5,-3,0,-4%
O=C(N/C(=C\c1cccnc1)C(=O)N1CCOCC1)c1ccco1,-33*,6,1,-6,1,0%
CCOC(=O)C1CCCN(S(=O)(=O)c2ccc3[nH]c(=O)oc3c2)C1 (configuration not stated),-41*,-2,1,0,0,-2%
COc1ccc(N2CCN(C(=O)NC3CC(=O)N(c4ccc(OC)cc4)C3)CC2)cc1 (configuration not stated),-45*,5,5,-7,-3,-4%
Cc1cccc(N2CCN(C(=O)c3ccc4c(c3)NC(=O)C(CSCc3cccc(F)c3)N4)CC2)c1C (configuration not stated),-1,-8,1,-8,1,x
CCOC(=O)c1cccc(NC(=O)CSc2nnc(-c3ccoc3C)n2CC)c1,4,-2,3,-1,0,1%
CC(C)CCNC(=O)C1(O)c2ccccc2NC(=O)N1c1ccc(Cl)cc1 (configuration not stated),13,11,9,2,1,-3%
CN(Cc1ccco1)C(=O)c1ccc(OC2CCN(Cc3ccccn3)CC2)cc1,-25,-2,6,0,0,-4%
COc1ncc2nc(-c3ccccc3)c(=O)n(C3CC3)c2n1,x,x,x,x,x,-1%
SMILES,D1 antagonist,TRHR enhancer,D1 ag,D1 PAM,TRHR ag,Glioma ERSR ind
CC1(CC(=O)N/N=C/c2ccc(-c3cccc(C(F)(F)F)c3)o2)OCCO1,-37*,4,3,-7,-1,-3%
CC1CC(C)CN(CCCNC(=O)c2ccc3c(c2)N(Cc2ccccc2)C(=O)c2ccccc2S3=O)C1 (configuration not stated),3,-4,80*,-6,-1,-4%
CCNc1c(NS(=O)(=O)c2ccc(Br)s2)c(=O)oc2ccccc12,-41*,2,-3,-3,0,0%
CCOc1ccc(-c2cnc(NCc3cccc4ccccc34)n2CCOC)cc1,-58*,-3,18,-6,0,-8%
O=C(COC(=O)CCCNC(=O)c1ccc(Cl)cc1)NCc1ccccc1Cl,-10,3,77*,-6,-1,-3%
O=C(Nc1ccccc1)NC1CS(=O)(=O)CC1O (configuration not stated),-41*,-2,2,-9,1,-4%
CCSc1ncc(Cl)c(C(=O)Nc2ccc(S(=O)(=O)N3CCCCC3CC)cc2)n1 (configuration not stated),-10,-9,2,3,1,-2%
O=C(NC1CCCCC1)C(c1ccccc1F)N(C(=O)c1csnn1)C1CCCC1 (configuration not stated),-23,2,61*,x,-1,-1%
COc1cc(NC(=O)CCc2ccccc2)c(C(=O)O)cc1OC,4,0,2,-4,0,-2%
c1ccc(Nc2nc(N3CCCCC3)nc(N3CCCCC3)n2)cc1,6,7,2,2,0,-7%
COc1ccccc1S(=O)(=O)Cc1ccc(C(=O)NCc2ccc(C)cc2)o1,-23,1,1,-11,-1,-7%
COc1cc(O)oc1C=Nc1ccc(C(=O)O)cc1,-79*,0,0,1,0,-5%
O=C(c1cc(-c2ccc(Cl)cc2)on1)N(Cc1ccc(F)cc1)Cc1ccco1,-39*,-1,30*,0,2,-1%
O=S(=O)(NCCNc1nccc(C(F)(F)F)n1)c1ccccc1,3,-10,0,-1,0,-5%
CC(=O)Nc1cc(S(=O)(=O)Nc2ccccc2C)c(C)cc1C,-17,-3,4,-4,0,0%
S=C1NCN(Cc2ccco2)CN1,1,41*,2,-2,0,-3%
CCN(CC)CCN(C(=O)c1ccc([N+](=O)[O-])cc1)c1nc2c(OC)cccc2s1,-7,-1,4,-2,0,-2%
COc1ccccc1C(=O)NCCC(=O)N(C)CC(=O)Nc1ccc(Cl)cc1,13,2,1,-5,0,0%
CN(C)/C=N/c1sc2c(c1C#N)CC(C)(C)NC2(C)C,-45*,0,2,-27,0,-2%
CC(C)Sc1nc2c(c(=O)n1C)SC(C)C2 (configuration not stated),-32*,-9,2,-10,-1,3%
c1ccc2sc(NCC3CCCO3)nc2c1 (configuration not stated),-17,4,-4,2,0,1%
CCC(Sc1nnnn1C)C(=O)Nc1ccc(C(C)=O)cc1 (configuration not stated),-6,4,2,0,0,3%

# Source: PubChem
